High-throughput results from PubChem BioAssay.
KDM4E inh = JMJD2E (human) inhibition | B2RXH2 | JMJD2E catalytic domain, FDH-coupled NADH fluorescence (FDH is formaldehyde dehydrogenase) | Potency, µM (highest dose often 57.1 µM), hits mostly inhibitors | 230,000 compounds, 1.6% hits | AID 2147; active means well fitted inhibition curve with a large enough effect, not every such curve was filed as active; inconclusive means small, poorly fitted or top-dose-only effect, or another doubt; inactive means no such curve, though single readings can be large or run the other way; further: nearly all actives have a fitted effect of over 50% in size
APE1 inh-1 = inhibitors of human APE1 endonuclease; P27695; recombinant APE1, TAMRA/BHQ-2 abasic DNA cleavage fluorescence; Potency, µM (doses to about 65.8 µM), hits mostly inhibitors; 350,000 compounds, 0.35% hits; AID 2517; further: nearly all actives have a fitted effect of over 55% in size
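Quantitative HTS: incision of a TAMRA/BHQ-2 double-stranded substrate bearing a tetrahydrofuran abasic site by 0.75 nM APE1 raises fluorescence. Substrate 50 nM final, added after 15 min compound preincubation at room temperature; progress as third-minus-first kinetic read difference.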
RECQ1 inh-1 = blocks DNA unwinding by human RECQ1; P46063; RECQ1 DNA unwinding, red fluorescence kinetic read; Potency, µM (series often up to 57.3 µM), usual class: inhibitors; 240,000 compounds, 0.54% hits; AID 2549; further: nearly all actives have a fitted effect of over 30% in size
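RECQ1T1 50 nM; forked duplex (20 bp + 30-nt ss tails) 200 nM, ATP 2 mM final; pH 8.0, 2 mM MgCl2, 2.5 ug/ml poly(dI-dC); 15 min compound preincubation; discontinuous kinetic read over 2 h at RT.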
TDP1 inh = inhibitors of human tyrosyl-DNA phosphodiesterase TDP1; Q9NUW8; recombinant TDP1, AlphaScreen DNA substrate cleavage; Potency, µM (series often up to 130 µM), usual class: inhibitors; 350,000 compounds, 0.28% hits; AID 485290; further: nearly all actives have a fitted effect of over 40% in size
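Steps: enzyme plus compound, 15 min RT; add biotin/phosphotyrosine-FITC oligonucleotide (15 nM final), react 5 min; add donor/acceptor beads (10 ug/ml final), 10 min; read AlphaScreen. Tdp1 at 1 nM final.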
BLM helicase inh = Bloom syndrome helicase (human) inhibition. P54132. Potency, µM (highest dose often 56.1 µM), usual class: inhibitors. AID 2528. 350,000 compounds, 0.2% hits. recombinant BLM DNA unwinding, fluorescence dequenching; further: nearly all actives have a fitted effect of over 35% in size
KAT2A inh = GCN5L2 (KAT2A) acetyltransferase inhibition. 390,000 compounds, 0.21% hits. GCN5L2 HAT assay, ThioGlo1 CoA-SH fluorescence. Q92830. Potency, µM (titrated, usually from 58.9 µM), usual class: inhibitors
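ThioGlo1-coupled HAT assay: 20nM GCN5L2, 70uM acetyl-CoA, 75uM H3(1-25) peptide, pH 7.5. Fluorescence read at 340/540nm at start and after 20 min at room temperature.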
APE1 dye cs = DNA dye displacement counter-screen activity; shares compounds with APE1 inh-1; DNA fluorescent dye displacement counterscreen, fluorescence; Potency, µM (series often up to 28.5 µM), actives largely listed as inhibitors; 480 compounds, 7% hits; AID 2564;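 further: loss of thiazole orange fluorescence as the dye is displaced from duplex DNA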
EndoIV counter = counter-screen for APE1 inhibitors: inhibitors of E. coli endonuclease IV | E. coli Endo IV, fluorogenic AP-site DNA cleavage | 560 compounds, 4% hits | AID 2565 | shares compounds with APE1 inh-1 | Potency, µM (titrated, usually from 27.1 µM), usual class: inhibitors
APE1 inh-2 = confirmation of inhibitors of human APE1 endonuclease | shares compounds with APE1 inh-1 | purified APE1, fluorogenic abasic-site DNA cleavage | Potency, µM (top dose mostly 57.1 µM), usual class: inhibitors | 750 compounds, 44% hits | AID 2572; further: nearly all actives have a fitted effect of over 30% in size
APE1 FP = displaces DNA from human APE1 in FP assay; AID 2573; shares compounds with APE1 inh-1; APE1 binding to TAMRA-labelled double-stranded DNA, fluorescence polarization displacement; Potency, µM (titrated, usually from 28.5 µM), hits mostly inhibitors; 480 compounds, 7% hits
RECQ1 conf = confirmation of human RECQ1 helicase inhibitors | shares compounds with RECQ1 inh-1 | RECQ1 helicase DNA unwinding, fluorescence | Potency, µM (titrated, usually from 229 µM), usual class: inhibitors | 610 compounds, 28% hits; further: nearly all actives have a fitted effect of over 45% in size
ADP FP counter = ADP displacement flagged in RECQ1 inhibitor counter-screen; Potency, µM (doses to about 228 µM), hits mostly inhibitors; ADP fluorescence polarization displacement counterscreen; 530 compounds, 27% hits; shares compounds with RECQ1 inh-1; further: nearly all actives have a fitted effect of over 45% in size
RECQ1 inh-2 = RECQ1 helicase inhibition confirmed, round 2; shares compounds with RECQ1 inh-1; recombinant RECQ1 DNA unwinding, red fluorescence; Potency, µM (titrated, usually from 119 µM), hits mostly inhibitors; 1,100 compounds, 15% hits; further: nearly all actives have a fitted effect of over 50% in size
A number is an active result. The entries come from a sample that favours hits as a whole. Unless noted, the call rests on the fitted dose curve; in most records, active means well fitted curve in the direction sought with a large enough effect; inconclusive means small, poorly fitted or top-dose-only effect, or another doubt; inactive means no such curve, though single readings can be large; an effect the other way counts as inactive or inconclusive.

For Cc1ccc(NC(=O)CN2C(=O)S/C(=C/c3ccc(O)c([N+](=O)[O-])c3)C2=O)cc1C the results were KDM4E inh inconclusive, APE1 inh-1 inconclusive, RECQ1 inh-1 inconclusive, TDP1 inh 79µM, BLM helicase inh 25µM, KAT2A inh inconclusive, APE1 inh-2 inconclusive and RECQ1 inh-2 22µM.
O=C(O)c1cc(O)c2c(c1)[C@H]([C@H]1c3cc(C(=O)O)cc(O)c3C(=O)c3c(O[C@@H]4OC(CO)C(O)C(O)C4O)cccc31)c1cccc(O[C@@H]3OC(CO)C(O)C(O)C3O)c1C2=O (stereo partly specified) was read as KDM4E inh 11µM, RECQ1 inh-1 2µM, BLM helicase inh 3.2µM, KAT2A inh 1.8µM, EndoIV counter inactive, APE1 inh-2 0.71µM, RECQ1 conf 2.8µM and ADP FP counter 7.1µM.
`Cc1ccc2c(c1)c1nnc(SCC(=O)N3CCCc4ccccc43)nc1n2CC(=O)O` gave KDM4E inh inactive, APE1 inh-1 inactive, RECQ1 inh-1 inactive, TDP1 inh inactive, BLM helicase inh inactive, KAT2A inh inactive, RECQ1 conf inactive and ADP FP counter inconclusive.
Screening Cc1ccc(C)n1Cc1ccc(C(=O)O)cc1 returned KDM4E inh 4.5µM, APE1 inh-1 3.5µM, RECQ1 inh-1 7.1µM, TDP1 inh 3.5µM, BLM helicase inh inactive, KAT2A inh 16µM, APE1 inh-2 14µM and RECQ1 conf 20µM.
For CCOc1ccccc1-c1nnc2n1N=C(c1ccc(OC)c(OC)c1)CS2 the results were APE1 inh-1 10µM, RECQ1 inh-1 inactive, TDP1 inh inactive, BLM helicase inh inactive, APE1 dye cs inconclusive, EndoIV counter inactive, APE1 inh-2 inactive, APE1 FP inconclusive and RECQ1 conf inactive.
For O=C1C=CC2=C3c4cc(O)c(O)cc4CC3(O)COC2=C1O (stereo unspecified) the results were KDM4E inh 2µM, APE1 inh-1 0.11µM, RECQ1 inh-1 1.3µM, TDP1 inh inconclusive, BLM helicase inh 16µM, APE1 dye cs inconclusive, EndoIV counter inactive, APE1 inh-2 1.4µM, APE1 FP 18µM, RECQ1 conf 11µM and ADP FP counter 3.2µM.
Screening CC(C)(O)C#Cc1ccc(CN2CCCC(CO)(Cc3cccc(Cl)c3)C2)cc1 (stereo unspecified) returned KDM4E inh inactive, APE1 inh-1 inactive, RECQ1 inh-1 inconclusive, TDP1 inh inactive, BLM helicase inh inactive, KAT2A inh inactive and RECQ1 inh-2 inactive.
`CCOc1cc(/C=C(/NC(C)=O)C(=O)O)cc(Cl)c1OCc1cccc(Br)c1` gave KDM4E inh inactive, APE1 inh-1 inactive, RECQ1 inh-1 inactive, TDP1 inh inactive, BLM helicase inh inactive, KAT2A inh inactive, RECQ1 conf inconclusive and ADP FP counter inactive.
